Reference: PMC7819943, “Rice protein-binding microarrays: a tool to detect cis-acting elements near promoter regions in rice”
In all, about 68,000 sequences were measured (“fluorescence intensity (a.u.)”: median about 9,100, highest 2% from about 16,000 on). The full list was thinned out, with the highest values kept by preference.

molecular target: OsWRKY34 (Oryza sativa, UniProt Q0JBA9 1-250); experiment: protein-binding microarray (RPBM); PBS, 2% BSA, 51.3 ng/ul salmon testes DNA, 50 uM zinc acetate, 200 nM TF, 25 C, 1 h; high values mean tight binding; conditions: protein: recombinant; tags: N-terminal polyhistidine and DsRed monomer fusion (pET32a); label: CyDye5-dUTP incorporated in the synthesized complementary strand; 3' TTTTT single-stranded linker to array surface; dsDNA, one strand shown
In short: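 In PBS with 2% BSA, salmon testes DNA and 50 µM zinc acetate, 200 nM protein was incubated on a custom Agilent array at 25 °C for 1 h and then washed off. The array had been made double-stranded by primer extension with Cy5-dUTP and blocked with 2% BSA. The proteins were transcription factors fused N-terminally to polyhistidine and DsRed, expressed in E. coli BL21-CodonPlus and purified on Ni–NTA. The binding signal is per-feature fluorescence intensity (arbitrary units) from an Axon 4000B scanner.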

Chain of OsWRKY34 (Q0JBA9 entry or part of it): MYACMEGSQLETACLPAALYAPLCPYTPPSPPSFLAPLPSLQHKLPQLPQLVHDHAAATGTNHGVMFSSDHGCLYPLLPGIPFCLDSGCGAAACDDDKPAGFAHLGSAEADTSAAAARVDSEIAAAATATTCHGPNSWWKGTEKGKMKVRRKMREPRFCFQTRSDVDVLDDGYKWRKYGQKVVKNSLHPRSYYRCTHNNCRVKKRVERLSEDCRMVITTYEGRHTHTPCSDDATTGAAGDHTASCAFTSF

Sequence	binding signal
TTTCCGCATTTCCGCTCCTCTCTTTTTTACCCTTGACATGCGGAGTCACCTAGTGCAG	8530 fluorescence intensity (a.u.)
CTCATAATAGATTTACTTTTAATGCCGTTGTTTTGTTTTACGGAGTCACCTAGTGCAG	9090 fluorescence intensity (a.u.)
AAAAAGTCAACGGCGTCAAACATATTGAAACGGAGGGAGTCGGAGTCACCTAGTGCAG	8240 fluorescence intensity (a.u.)
TGTTGTTGTGGTGGTGGTGGTGGTGGTAGTGCGTGAGTGACGGAGTCACCTAGTGCAG	21200 fluorescence intensity (a.u.)
AGGAGGCGGGGCGGGGCGGCGGCGGCGGCGGCGGCGCCCGCGGAGTCACCTAGTGCAG	11500 fluorescence intensity (a.u.)
TTCCCCTTGCTCTTGCATTTGCTGCCGCTCTTCGCCTCTTCGGAGTCACCTAGTGCAG	9270 fluorescence intensity (a.u.)
ATTTCTTTCCATCCATAATTACTAGGCTGCATTGCCTCTTCGGAGTCACCTAGTGCAG	8720 fluorescence intensity (a.u.)
CGCCGCCGCTCCAGCTCCAGCCGCCCGTGCTCCCTCGCGGCGGAGTCACCTAGTGCAG	8200 fluorescence intensity (a.u.)
TCCATTTCCCGCCGCCTCCCCTCTCGCGATCCATATCCATCGGAGTCACCTAGTGCAG	8050 fluorescence intensity (a.u.)
TACTTATATTTACTTGCAGATCAGTTGCCTGCCAATACCGCGGAGTCACCTAGTGCAG	8390 fluorescence intensity (a.u.)
TGGTTTGCGGTGGTGCGCGCGCGGCTTCTTCTCGGGGTGGCGGAGTCACCTAGTGCAG	9070 fluorescence intensity (a.u.)
CCTCCATTCTTCAGTTTTAATGCATCCTCTTCATCACTTCCGGAGTCACCTAGTGCAG	11800 fluorescence intensity (a.u.)
TCTTACTTGCATGTGAACACCTCTTTGTCGGTTTTTCCATCGGAGTCACCTAGTGCAG	10400 fluorescence intensity (a.u.)
ACGTAACACCTAGCAATTTTCTTCTCGCGAAATAAACAGTCGGAGTCACCTAGTGCAG	8500 fluorescence intensity (a.u.)
TTCCTCCGTTTTCTCCGTTCGTCTTCCTCCGCTTCCGAAGCGGAGTCACCTAGTGCAG	18000 fluorescence intensity (a.u.)
AAACAAACACAGAGCTTCTCTCCTCTGTTCTCCTTCTCTGCGGAGTCACCTAGTGCAG	8090 fluorescence intensity (a.u.)
GAGGAGAGGCGGGGTGAGACGGGACGGGAGGGTGGCGATGCGGAGTCACCTAGTGCAG	9530 fluorescence intensity (a.u.)
AAGCCCAACGTGCTTCATCTCTTCTTCTATCTTATCTTCTCGGAGTCACCTAGTGCAG	8190 fluorescence intensity (a.u.)
AAAACACCAAATTAGTTTTATTAAAACTAACTTTCAAATACGGAGTCACCTAGTGCAG	11900 fluorescence intensity (a.u.)
GATCTCTTGCAGCTGCGCATCTGTGCATGCATCCACACTACGGAGTCACCTAGTGCAG	9260 fluorescence intensity (a.u.)
ATCTGCCTAACGTAAAATGCACTATATTCTGTTTTGTTCTCGGAGTCACCTAGTGCAG	8370 fluorescence intensity (a.u.)
AGAGATGGTAGTGGTAAAGCGGAGGAGGGGTGGGGTGTTGCGGAGTCACCTAGTGCAG	16700 fluorescence intensity (a.u.)
CACCACCCAGATCTGTCTCGTCTCTGTTCTTGCCTTCGCTCGGAGTCACCTAGTGCAG	11900 fluorescence intensity (a.u.)
CTCTCTTTTCCTTTTCTAATTTTAGATTTTATTTTATTTTCGGAGTCACCTAGTGCAG	8600 fluorescence intensity (a.u.)
TCGTCATCATCCTCGCCGCCATCGCCATCGCCATTGCCTACGGAGTCACCTAGTGCAG	9180 fluorescence intensity (a.u.)
GGGCTGTTGTGTGTGTGTTTTGCGACGTGCCGTGCTGGGCCGGAGTCACCTAGTGCAG	8290 fluorescence intensity (a.u.)
TTTCCGCCGCGGCGAGGAGGAGGAGGAGGAGGAGGGGCGACGGAGTCACCTAGTGCAG	9980 fluorescence intensity (a.u.)

Sequence	binding signal
TTTATTGTTGTTTTTGGGTTGGTTTGGTTTGATTCCGATGCGGAGTCACCTAGTGCAG	9120 fluorescence intensity (a.u.)
CATTTTATTGTGAACTTTTTCCTTTTAAACTCGATGTTTACGGAGTCACCTAGTGCAG	10700 fluorescence intensity (a.u.)
ATTTTATATGATTTCTTACAGACTTTTTTTATCATTTTACCGGAGTCACCTAGTGCAG	9760 fluorescence intensity (a.u.)
ACGAATGGTCAAACATGTGAGGAAAAGTCAACGGCGTCATCGGAGTCACCTAGTGCAG	13400 fluorescence intensity (a.u.)
GGATTTTCTTCCGATCTCGCTTCCACCTCGCCGCCTCGCCCGGAGTCACCTAGTGCAG	9120 fluorescence intensity (a.u.)
GAGCACATACTTTGGTCATTAATGGTGATTATAATGATATCGGAGTCACCTAGTGCAG	8820 fluorescence intensity (a.u.)
TGTGGGTATGGGGATGATTTTGTACCCGTGATAGGTGTGGCGGAGTCACCTAGTGCAG	13100 fluorescence intensity (a.u.)
GCCTCTTTTTTGTCGCTCTCACTGTCTCACACCTACACGTCGGAGTCACCTAGTGCAG	16400 fluorescence intensity (a.u.)
ATCTCCGCCGCCGCCGCCTCCTACTCGTCGCCCTCCTCCTCGGAGTCACCTAGTGCAG	10300 fluorescence intensity (a.u.)
ATTCAAATTTGTCAAACATTGTTTTCTTCTCTTTCATATCCGGAGTCACCTAGTGCAG	8650 fluorescence intensity (a.u.)
GTGGGTGGGTTTGGAGTTTGGACTGTTTAGGGCCTTTTGACGGAGTCACCTAGTGCAG	23300 fluorescence intensity (a.u.)
GGGGTGGGGTGGAGAGGGTGAAGCGGCGACGGTGACGATGCGGAGTCACCTAGTGCAG	9870 fluorescence intensity (a.u.)
CTTCTGTCACGTACGCCCGTCCCTCATATGGCCAATCGCGCGGAGTCACCTAGTGCAG	13400 fluorescence intensity (a.u.)
GTGGGAGTGGCGGTGTCGGGTCCGGAACGAAACGGCGGGGCGGAGTCACCTAGTGCAG	10300 fluorescence intensity (a.u.)
ATCCTCACGTAATATACACCTTCGTACCATAATATAATAACGGAGTCACCTAGTGCAG	8250 fluorescence intensity (a.u.)
GTTGACGGGGTTTGTGAGGTGTGGCGGTGACTTGGAAAGACGGAGTCACCTAGTGCAG	10100 fluorescence intensity (a.u.)
AGGAGTGTCTGGTTGGTTTCCGGGGTGTGTTGGGTGACTCCGGAGTCACCTAGTGCAG	29500 fluorescence intensity (a.u.)
CAATGACCTTTTTTTTTCCTCTCTCTGTTGCTTCCGATATCGGAGTCACCTAGTGCAG	8500 fluorescence intensity (a.u.)
ACCTCTTATTTGACTTTTTCACTATTTTGAAATACGAAAACGGAGTCACCTAGTGCAG	9360 fluorescence intensity (a.u.)
GGTTAGGTGGCATTTGAATTTAAAACGTATATGTGGACTCCGGAGTCACCTAGTGCAG	13900 fluorescence intensity (a.u.)
TCTTTTGTCACATCTTTATAATATTGCCCATGGCACATACCGGAGTCACCTAGTGCAG	8490 fluorescence intensity (a.u.)
AATCACCATCATCGCTGTTTGGGAGGGTCTGCCTGGCTTACGGAGTCACCTAGTGCAG	13100 fluorescence intensity (a.u.)
TGTGTACTATTTTTTCTACCGTTGGATACAAATATGAGGGCGGAGTCACCTAGTGCAG	8510 fluorescence intensity (a.u.)
CACCCTCGTTTCCACCCGCGCCCGCGCGCCGCGCGCCACTCGGAGTCACCTAGTGCAG	10800 fluorescence intensity (a.u.)
CAGAGCAGGGGAGGGGAGGGGAGGGGATCCTGGTGAGCCTCGGAGTCACCTAGTGCAG	17600 fluorescence intensity (a.u.)
CTTGGTTTTCTTGATTTCTTGGGTTCTTGGCTACTGGGGCCGGAGTCACCTAGTGCAG	9490 fluorescence intensity (a.u.)
AGTTGGCTATAATATATTTCTTCTCTCTCTATCTCTCATTCGGAGTCACCTAGTGCAG	17700 fluorescence intensity (a.u.)
